Our source for the inhibition values is PubChem BioAssay AID1117264 (The Scripps Research Institute Molecular Screening Center, 2014).

Hit rate of the full screen: of about 89,000 compounds, about 440 (0.49%) were called active.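 Rule for the calls: active = inhibition above the mean inhibition across all screened compounds plus 3 SD (cut at about 11% in these data); inactive = the rest.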 This excerpt belongs to a sample that is enriched for actives.

One may read the inhibition as the change of the read-out against control, counted positive when it falls.

Sequence of RNA-editing ligase 1, mitochondrial (Trypanosoma brucei brucei) (P86926 whole entry, looked up): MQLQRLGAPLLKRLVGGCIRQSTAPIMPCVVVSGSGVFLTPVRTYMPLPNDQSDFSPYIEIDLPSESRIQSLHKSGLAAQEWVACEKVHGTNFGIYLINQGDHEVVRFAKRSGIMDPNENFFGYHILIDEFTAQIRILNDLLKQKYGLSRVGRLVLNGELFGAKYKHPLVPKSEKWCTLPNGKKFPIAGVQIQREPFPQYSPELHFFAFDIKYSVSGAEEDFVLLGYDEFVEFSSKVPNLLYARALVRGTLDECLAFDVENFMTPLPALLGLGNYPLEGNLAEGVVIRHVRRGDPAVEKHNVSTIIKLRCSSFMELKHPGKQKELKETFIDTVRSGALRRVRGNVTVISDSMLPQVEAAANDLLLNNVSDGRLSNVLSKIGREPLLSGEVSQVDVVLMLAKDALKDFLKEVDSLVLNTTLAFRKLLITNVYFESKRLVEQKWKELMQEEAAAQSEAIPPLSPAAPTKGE

This assay addresses RNA-editing ligase 1, mitochondrial (Trypanosoma brucei brucei) (UniProt P86926). The assay can be described thus: T. brucei editing ligase REL1 blockade – biochemical, FRET fluorescence, primary screen (AID 1117264).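 Note: 0% = plate median of test wells and 100% = NSC42067 control.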 Particulars: TbREL1 RNA ligation, at 9.66 µM, stronger effect = higher value.
With `O=C(NC1CCC(O)CC1)c1ccccc1OCc1ccc(F)cc1` (stereo not drawn), the inhibition was -4.15% (inactive). For `Cc1nc(C)c(C(=O)Nc2cccc(C)c2C)o1` the value was -2.18% (inactive); for `O=C(CCNC(=O)Cn1ccc2ccccc2c1=O)NCCC1=CCCCC1`, -2.59% (inactive); for `Cc1cc(C)cc(N(CC(=O)NC2CCCC2)C(=O)CCC(=O)Nc2cc(C)on2)c1`, 0.2% (inactive). For `COc1ccc(Br)c(Cn2c(C)c(C(=O)NCc3cccs3)sc2=O)c1` the value was 2.25% (inactive).

For the compound `CN(CC(=O)Nc1c(Cl)cccc1Cl)C(=O)c1ccncc1`, the inhibition was -0.71% (inactive). For `CCn1c(=S)sc2c(=O)n(CC(=O)Nc3ccc(OC)cc3)c(C)nc21` the value was -1.47% (inactive); for `CN1CCC(=NNC(=O)c2ccc(N(Cc3ccc(Cl)cc3)S(C)(=O)=O)cc2)CC1`, 0.47% (inactive); for `O=C(Nc1ccon1)c1nc[nH]c1C(=O)NCc1ccccc1`, 5.43% (inactive). For `Cc1cccc(C(=O)Nc2ccc3c(c2)C(=O)N(CC(C)C)C3=O)c1` the value was 5.77% (inactive).

`O=C(COC(=O)/C=C/c1ccc2c(c1)OCO2)NC1CCS(=O)(=O)C1` (stereo not drawn): the inhibition was -1.84% (inactive).

Consider `Cc1c(Cl)cccc1NC(=O)NCCCN1CCCC1=O`, for which the inhibition was 5.26% (inactive). As for `Cc1ccc(NS(=O)(=O)c2ccc(C(C)C)cc2)cc1S(=O)(=O)N1CCOCC1`, the inhibition was -0.97% (inactive). With `CC1CN(CC(=O)NC(C)c2ccccc2)CC(C)O1` (stereo not drawn) the figure was 1.72% (inactive).

With `O=C(CSc1ccc([N+](=O)[O-])cn1)Nc1ccc(N2CCOCC2)c(Cl)c1`, the inhibition was 4.47% (inactive).

Take `CC(C)CNC(=O)OCc1cn(Cc2ccc(F)cc2)nn1`: the inhibition is -1.2% (inactive). With `CCCCN(C1CCS(=O)(=O)C1)S(=O)(=O)c1ccc(C(C)C)cc1` (stereo not drawn) the figure was 0.44% (inactive).

In the case of `COc1ccc(-c2cc(-c3nnc(SCC(=O)Nc4cccc5ccccc45)n3N)[nH]n2)cc1`, the inhibition is -2.51% (inactive). Consider `COc1cc(S(=O)(=O)N2CCN(C(=O)C3CC3)CC2)ccc1NC(C)=O`, for which the inhibition was 4.21% (inactive). Take `Cc1cccc(Nc2nnc(SCC(=O)c3c(N)n(C4CC4)c(=O)[nH]c3=O)s2)c1C`: the inhibition was 1.72% (inactive). With `CSc1ccc(C=Nn2c(-c3ccc(F)cc3)n[nH]c2=S)cc1` the figure was -3.89% (inactive); with `COc1cc(/C=C/C(=O)n2cnc3ccccc32)cc(OC)c1OC`, 12% (active).

Turning to `O=C1CCC/C=C\C[C@@H](CC(=O)N(CCO)Cc2ccccc2)C(=O)NCCO1`, the inhibition was 3.07% (inactive). For `C[C@H](NC(=O)c1ccccc1Cl)C(=O)OCC(=O)N1CCN(c2ccccc2)CC1` the value was -4.27% (inactive).

`O=C(NCc1ccccc1)[C@@H]1CSC2c3ccccc3C(=O)N21` (stereo partly drawn): the inhibition was 18.5% (active). With `CC(C)(C)OC(=O)c1c(N)n(CCCN2CCCC2=O)c2nc3ccccc3nc12` the figure was -0.01% (inactive). For `CCOC(=O)COc1cc(OCC(=O)OCC)c2c(=O)cc(-c3ccccc3)oc2c1` the value was 2.07% (inactive); for `O=C(Oc1cccc(NC2=NS(=O)(=O)c3ccccc32)c1)c1ccncc1`, 0.38% (inactive). Turning to `CC(=O)O[C@@]1(C(C)=O)CCC2[C@H]3C=C(C)C4=CC(=O)CC[C@@]4(C)C3CC[C@]21C` (stereo partly drawn), the inhibition was 2.86% (inactive). For `O=S1(=O)CC(N2CCN(CCO)CC2)CN1Cc1cn(Cc2cccc(Cl)c2)nn1` (stereo not drawn) the value was 0.87% (inactive).

As to `CCN(C(=O)CSc1nnc(-c2ccc(OC(F)F)cc2)n1N)C1CCS(=O)(=O)C1` (stereo not drawn), the inhibition was -0.55% (inactive).

On to `CCOC(=O)C1=C(CC)Nc2ccccc2N=C1N`, for which the inhibition was 3.99% (inactive). Consider `COc1ccc(C2COC(=O)C2=N)c(NC(=O)c2ccccc2)c1` (stereo not drawn), for which the inhibition was -1.11% (inactive).

In the case of `O=C(NN=Cc1ccc([N+](=O)[O-])cc1)C1CC1`, the inhibition is -3.07% (inactive). For `Cc1cc(C)nc(NC(=S)N2CCN(c3ccc(C(F)(F)F)cn3)CC2)c1` the value was -3.25% (inactive); for `COc1ccccc1-n1cnc2cc(NS(=O)(=O)c3ccccc3)ccc21`, 0.63% (inactive); for `CC(C)NC(=O)C1(C)CCCCN1Cc1cccc(C(F)(F)F)c1` (stereo not drawn), -3.05% (inactive).

In the case of `CCC(C)C(N=C1NS(=O)(=O)c2ccccc21)C(=O)N1CCC(C)CC1` (stereo not drawn), the inhibition is -0.06% (inactive).

`O=C(NCc1ccccc1)[C@H]1CCCN1C(=O)[C@H]1CCCN1C(=O)N1CCOCC1`: the inhibition was -0.82% (inactive). With `CC[C@@H](C)[C@@H]1CN([C@@H](C)CN2CCC[C@H]2CN2C(N)=NC[C@H]2C(C)C)C(=N)N1CCc1ccc(Cl)c(Cl)c1` the figure was 14% (active); with `CCOC(=O)C1CCN(c2c(Nc3cc(C)cc(C)c3)c(=O)c2=O)CC1`, -4.56% (inactive); with `O=C(c1ccc(CN2CCOCC2)cc1)N1CCN(c2ccccc2F)CC1`, -3.62% (inactive).

`COC(=O)C1=C(C)N(Cc2cccc(C(F)(F)F)c2)C(=NCc2ccccc2)NC1c1ccccc1C(F)(F)F` (stereo not drawn): the inhibition is 18.8% (active).
